# Measurements as given in PMC11995724, “Antibiotic target discovery by integrated phenotypic and activity-based profiling of electrophilic fragments” (Cell chemical biology, 2025).
# Among all 3,200 compounds or so, about 110 (3.4%) showed an effect of 50% or more. This is one part of a sample in which strong results are shown more often than they occur.
# System: T1, V. cholerae SAD30
# T1 construct: SAD30
# Design: species or system S. aureus MSSA476 (TSB) or V. cholerae SAD30 (LB); 384-well bacterial growth screen at 25 uM, OD600 relative to DMSO control
# Settings: relative growth, OD600, LB; 25 µM; inhibitor
row,SMILES,% of control remaining [%]
1,"NS(=O)(=O)c1cccc2cc(NC(=O)CCl)ccc12 [5-K16, 2-chloro-N-(5-sulfamoylnaphthalen-2-yl)acetamide]",109.11
2,"COc1ccccc1CN(C)C(=O)CCl [6-C09, 2-chloro-N-[(2-methoxyphenyl)methyl]-N-methylacetamide]",89.7905
3,"Cc1cc(C(=O)CCl)c(C)n1-c1ccccn1 [10-C16, 2-chloro-1-[2,5-dimethyl-1-(pyridin-2-yl)-1H-pyrrol-3-yl]ethan-1-one]",41.1455
4,"C=CC(=O)N1CCN(S(=O)(=O)Cc2ccon2)CC1 [1-J07, 1-{4-[(1,2-oxazol-3-yl)methanesulfonyl]piperazin-1-yl}prop-2-en-1-one]",89.2377
5,"Cc1cccc(N2C(=O)C=CC2=O)c1C [10-H05, 1-(2,3-dimethylphenyl)-2,5-dihydro-1H-pyrrole-2,5-dione]",27.1186
6,"CCC(=O)Nc1ccc(C(=O)CCl)cc1 [10-C03, N-[4-(2-chloroacetyl)phenyl]propanamide]",111.903
7,"O=C1C=CC(=O)N1c1ccc(OC(F)(F)F)cc1 [10-J19, 1-[4-(trifluoromethoxy)phenyl]-2,5-dihydro-1H-pyrrole-2,5-dione]",30.0799
8,"N#CC(=Cc1cccc(O)c1)C(=O)Nc1ccc(N2CCOCC2)cc1 [8-I14, 2-cyano-3-(3-hydroxyphenyl)-N-[4-(morpholin-4-yl)phenyl]prop-2-enamide]",71.0401
9,"Cc1ccc(C=C(C#N)C(=O)NCc2ccco2)o1 [8-P19, 2-cyano-N-[(furan-2-yl)methyl]-3-(5-methylfuran-2-yl)prop-2-enamide]",80.6934
10,"NC(=O)c1coc(C(=O)CCl)c1 [10-C05, 5-(2-chloroacetyl)furan-3-carboxamide]",96.1621
11,"O=C(CCl)N1CC(S(=O)(=O)Nc2ccccc2)C1 [5-G10, 1-(2-chloroacetyl)-N-phenylazetidine-3-sulfonamide]",71.283
12,"N#CC(=Cc1ccccc1Cl)C(=O)Nc1ccc2c(c1)OCCO2 [8-F03, 3-(2-chlorophenyl)-2-cyano-N-(2,3-dihydro-1,4-benzodioxin-6-yl)prop-2-enamide]",94.4256
13,"O=C(CCl)c1ccc(CC(=O)N2CCOCC2)s1 [10-H06, 2-chloro-1-{5-[2-(morpholin-4-yl)-2-oxoethyl]thiophen-2-yl}ethan-1-one]",101.305
14,"Cc1cc(C(=O)CCl)c(C)n1CCc1ccccc1 [10-B18, 2-chloro-1-[2,5-dimethyl-1-(2-phenylethyl)-1H-pyrrol-3-yl]ethan-1-one]",95.3828
15,"N#CC(=Cc1ccc([N+](=O)[O-])o1)C(=O)NCc1ccco1 [8-I17, 2-cyano-N-[(furan-2-yl)methyl]-3-(5-nitrofuran-2-yl)prop-2-enamide]",-0.06798
16,"C=CC(=O)NCc1c(Cl)c(C(F)(F)F)nn1C [2-J07, N-{[4-chloro-1-methyl-3-(trifluoromethyl)-1H-pyrazol-5-yl]methyl}prop-2-enamide]",87.88
17,"C=CC(=O)N1CCC(C(=O)NC[C@H]2C[C@@H](O)C2)(c2ccccc2)CC1 [3-O04, 4-phenyl-1-(prop-2-enoyl)-N-{[(1s,3s)-3-hydroxycyclobutyl]methyl}piperidine-4-carboxamide]",105.852
18,"N#CC(=Cc1cc([N+](=O)[O-])ccc1Cl)C(N)=O [8-F21, 3-(2-chloro-5-nitrophenyl)-2-cyanoprop-2-enamide]",76.0707

row,SMILES,% of control remaining [%]
1,"Cc1cc(C(=O)CCl)c(C)n1-c1ccc(Cl)c(Cl)c1 [10-D18, 2-chloro-1-[1-(3,4-dichlorophenyl)-2,5-dimethyl-1H-pyrrol-3-yl]ethan-1-one]",108.475
2,"Cc1cc(C(=O)CCl)c(C)n1-c1ccon1 [10-F06, 2-chloro-1-[2,5-dimethyl-1-(1,2-oxazol-3-yl)-1H-pyrrol-3-yl]ethan-1-one]",37.8726
3,"CC(Cl)C(=O)N(C)Cc1ccccc1 (stereo not drawn) [6-I13, N-benzyl-2-chloro-N-methylpropanamide]",78.87
4,"CC(=O)Nc1ccc(C(=O)CCl)cc1 [10-O12, N-[4-(2-chloroacetyl)phenyl]acetamide]",74.4983
5,"O=C(CCl)N1N=C(c2ccc(Cl)cc2)CC1c1ccco1 (stereo not drawn) [5-L04, 2-chloro-1-[3-(4-chlorophenyl)-5-(furan-2-yl)-4,5-dihydro-1H-pyrazol-1-yl]ethan-1-one]",105.748
6,"CC(Cl)C(=O)N1CCN(c2cc(-c3ccccc3F)n[nH]2)CC1 (stereo not drawn) [6-N20, 2-chloro-1-{4-[3-(2-fluorophenyl)-1H-pyrazol-5-yl]piperazin-1-yl}propan-1-one]",84.7853
7,"CC1(C)C(=O)Nc2ccc(C(=O)CCl)cc21 [10-N21, 5-(2-chloroacetyl)-3,3-dimethyl-2,3-dihydro-1H-indol-2-one]",35.0672
8,"C=CC(=O)NCC12CC3CC(CC(C3)C1)C2 [1-F17, N-[(adamantan-1-yl)methyl]prop-2-enamide]",83.4081
9,"CN(Cc1ccccc1)S(=O)(=O)c1ccc(NC(=O)CCl)cc1 [5-K08, N-{4-[benzyl(methyl)sulfamoyl]phenyl}-2-chloroacetamide]",97.1735
10,"C=CC(=O)NCC(=O)c1scc(C)c1Cl [1-D16, N-[2-(3-chloro-4-methylthiophen-2-yl)-2-oxoethyl]prop-2-enamide]",44.1609
11,"Cc1oc(C(=O)O)cc1C(=O)CCl [10-M21, 4-(2-chloroacetyl)-5-methylfuran-2-carboxylic acid]",100.37
12,"O=C(NC1CC1)C1(C(=O)N2CCSSCC2)CCC1 [10-B21, N-cyclopropyl-1-(1,2,5-dithiazepane-5-carbonyl)cyclobutane-1-carboxamide]",104.89
13,"N#CC(=Cc1ccccc1Cl)C(=O)Nc1cccc2ncccc12 [8-C15, 3-(2-chlorophenyl)-2-cyano-N-(quinolin-5-yl)prop-2-enamide]",75.9347
14,"COCC(C)n1c(C)cc(C=C(C#N)C(=O)NS(C)(=O)=O)c1C (stereo not drawn) [8-B04, 2-cyano-N-methanesulfonyl-3-[1-(1-methoxypropan-2-yl)-2,5-dimethyl-1H-pyrrol-3-yl]prop-2-enamide]",81.6451
15,"CC(NC(=O)C(C#N)=Cc1ccco1)c1cccc(-n2cccn2)c1 (stereo not drawn) [9-J04, 2-cyano-3-(furan-2-yl)-N-{1-[3-(1H-pyrazol-1-yl)phenyl]ethyl}prop-2-enamide]",81.5092
16,"O=C(CCc1ccccc1)NC1CCN(C(=O)CCl)CC1 [5-L08, N-[1-(2-chloroacetyl)piperidin-4-yl]-3-phenylpropanamide]",100.704
17,"C=CC(=O)NCCc1csc(C)n1 [1-D13, N-[2-(2-methyl-1,3-thiazol-4-yl)ethyl]prop-2-enamide]",86.9955
18,"CC(CO)(Cc1ccc(F)cc1)NC(=O)CCl (stereo not drawn) [7-F06, 2-chloro-N-{2-[(4-fluorophenyl)methyl]-1-hydroxypropan-2-yl}acetamide]",78.5065
